Assay [1] addresses T1, Inhibitor of nuclear factor kappa-B kinase subunit epsilon (Homo sapiens) (UniProt Q14164).
T1 sequence (whole entry): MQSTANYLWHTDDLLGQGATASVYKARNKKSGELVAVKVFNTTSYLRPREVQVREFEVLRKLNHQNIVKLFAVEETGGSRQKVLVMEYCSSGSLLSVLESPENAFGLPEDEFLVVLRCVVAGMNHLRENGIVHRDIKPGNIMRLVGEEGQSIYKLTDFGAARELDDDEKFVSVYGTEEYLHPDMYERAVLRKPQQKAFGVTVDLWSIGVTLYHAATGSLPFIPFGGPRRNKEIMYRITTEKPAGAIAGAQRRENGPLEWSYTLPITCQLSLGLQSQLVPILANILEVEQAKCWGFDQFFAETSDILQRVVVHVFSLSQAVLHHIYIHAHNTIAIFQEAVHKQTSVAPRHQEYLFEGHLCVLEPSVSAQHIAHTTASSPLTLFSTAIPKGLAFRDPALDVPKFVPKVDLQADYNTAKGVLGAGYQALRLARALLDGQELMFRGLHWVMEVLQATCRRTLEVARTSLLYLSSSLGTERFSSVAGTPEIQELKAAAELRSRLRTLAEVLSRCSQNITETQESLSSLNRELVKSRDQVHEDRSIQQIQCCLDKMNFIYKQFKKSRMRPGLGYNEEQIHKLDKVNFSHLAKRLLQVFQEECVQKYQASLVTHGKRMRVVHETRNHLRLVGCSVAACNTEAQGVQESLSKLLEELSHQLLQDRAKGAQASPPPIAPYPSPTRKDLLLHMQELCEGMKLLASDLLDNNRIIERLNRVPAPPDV
As to conditions: at 1 µM.

Assay [2] concerns the target T2, Serine/threonine-protein kinase Nek1 (Homo sapiens) (UniProt Q96PY6).
T2 sequence (whole entry): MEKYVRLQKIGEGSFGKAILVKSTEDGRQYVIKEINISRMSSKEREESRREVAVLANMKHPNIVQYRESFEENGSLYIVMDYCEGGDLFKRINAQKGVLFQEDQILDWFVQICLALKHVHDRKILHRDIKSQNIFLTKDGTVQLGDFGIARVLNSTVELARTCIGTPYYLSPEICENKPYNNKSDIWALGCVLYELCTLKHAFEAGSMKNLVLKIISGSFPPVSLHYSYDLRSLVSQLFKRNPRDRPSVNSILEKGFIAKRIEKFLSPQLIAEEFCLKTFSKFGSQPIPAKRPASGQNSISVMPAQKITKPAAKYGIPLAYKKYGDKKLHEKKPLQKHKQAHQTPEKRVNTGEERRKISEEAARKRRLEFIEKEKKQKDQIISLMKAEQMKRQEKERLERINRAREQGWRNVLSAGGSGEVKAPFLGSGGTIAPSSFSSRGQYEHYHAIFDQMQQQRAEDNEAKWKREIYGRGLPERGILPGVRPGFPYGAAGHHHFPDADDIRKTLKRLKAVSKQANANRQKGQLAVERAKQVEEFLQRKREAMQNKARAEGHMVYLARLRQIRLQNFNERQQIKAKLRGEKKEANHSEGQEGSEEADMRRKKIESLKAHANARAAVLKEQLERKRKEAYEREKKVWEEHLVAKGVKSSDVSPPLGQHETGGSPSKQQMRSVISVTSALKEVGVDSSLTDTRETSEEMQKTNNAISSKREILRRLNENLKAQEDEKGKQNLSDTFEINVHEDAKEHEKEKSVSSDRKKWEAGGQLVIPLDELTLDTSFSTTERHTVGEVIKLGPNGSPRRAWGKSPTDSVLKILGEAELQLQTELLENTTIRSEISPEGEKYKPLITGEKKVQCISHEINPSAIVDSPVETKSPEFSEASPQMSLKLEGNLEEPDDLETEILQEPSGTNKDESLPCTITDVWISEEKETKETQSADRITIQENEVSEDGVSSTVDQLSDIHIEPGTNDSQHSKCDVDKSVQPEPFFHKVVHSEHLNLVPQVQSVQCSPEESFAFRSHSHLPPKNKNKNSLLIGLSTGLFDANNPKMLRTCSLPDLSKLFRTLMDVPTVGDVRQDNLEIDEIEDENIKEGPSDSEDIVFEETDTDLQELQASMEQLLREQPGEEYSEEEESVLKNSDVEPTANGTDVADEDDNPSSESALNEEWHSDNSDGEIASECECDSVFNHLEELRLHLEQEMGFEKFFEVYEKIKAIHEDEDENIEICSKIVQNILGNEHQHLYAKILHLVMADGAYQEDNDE
As to conditions: at 0.1 µM.

The target in assay [3] is T2, Serine/threonine-protein kinase Nek1 (Homo sapiens). As to conditions: at 1 µM.
For assay [4], the target named is T3, Serine/threonine-protein kinase Nek2 (Homo sapiens) (UniProt P51955).
T3 sequence (whole entry): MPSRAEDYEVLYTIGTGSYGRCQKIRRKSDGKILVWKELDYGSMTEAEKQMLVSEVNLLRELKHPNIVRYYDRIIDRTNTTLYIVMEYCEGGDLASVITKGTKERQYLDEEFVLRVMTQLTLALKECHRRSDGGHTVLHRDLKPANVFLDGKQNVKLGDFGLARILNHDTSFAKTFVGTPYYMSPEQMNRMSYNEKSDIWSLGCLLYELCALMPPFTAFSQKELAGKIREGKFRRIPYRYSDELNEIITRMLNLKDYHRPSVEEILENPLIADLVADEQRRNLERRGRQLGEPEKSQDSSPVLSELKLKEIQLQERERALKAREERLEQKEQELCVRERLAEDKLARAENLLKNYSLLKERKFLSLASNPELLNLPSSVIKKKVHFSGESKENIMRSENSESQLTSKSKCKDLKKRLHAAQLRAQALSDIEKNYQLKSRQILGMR
As to conditions: at 0.1 µM.

Assay [5] has as its target T3, Serine/threonine-protein kinase Nek2 (Homo sapiens). The conditions noted are these: at 1 µM.
Assay [6] addresses Serine/threonine-protein kinase Nek6 (Homo sapiens) (UniProt Q9HC98). As to conditions: at 0.1 µM.
Assay [7] has the same target. The conditions noted are these: at 1 µM.
The target of assay [8] is Serine/threonine-protein kinase Nek7 (Homo sapiens) (UniProt Q8TDX7). As to conditions: at 0.1 µM.
Assay [9] has the same target. The conditions noted are these: at 1 µM.
Assay [10] addresses T4, Serine/threonine-protein kinase Nek9 (Homo sapiens) (UniProt Q8TD19).
T4 sequence (whole entry): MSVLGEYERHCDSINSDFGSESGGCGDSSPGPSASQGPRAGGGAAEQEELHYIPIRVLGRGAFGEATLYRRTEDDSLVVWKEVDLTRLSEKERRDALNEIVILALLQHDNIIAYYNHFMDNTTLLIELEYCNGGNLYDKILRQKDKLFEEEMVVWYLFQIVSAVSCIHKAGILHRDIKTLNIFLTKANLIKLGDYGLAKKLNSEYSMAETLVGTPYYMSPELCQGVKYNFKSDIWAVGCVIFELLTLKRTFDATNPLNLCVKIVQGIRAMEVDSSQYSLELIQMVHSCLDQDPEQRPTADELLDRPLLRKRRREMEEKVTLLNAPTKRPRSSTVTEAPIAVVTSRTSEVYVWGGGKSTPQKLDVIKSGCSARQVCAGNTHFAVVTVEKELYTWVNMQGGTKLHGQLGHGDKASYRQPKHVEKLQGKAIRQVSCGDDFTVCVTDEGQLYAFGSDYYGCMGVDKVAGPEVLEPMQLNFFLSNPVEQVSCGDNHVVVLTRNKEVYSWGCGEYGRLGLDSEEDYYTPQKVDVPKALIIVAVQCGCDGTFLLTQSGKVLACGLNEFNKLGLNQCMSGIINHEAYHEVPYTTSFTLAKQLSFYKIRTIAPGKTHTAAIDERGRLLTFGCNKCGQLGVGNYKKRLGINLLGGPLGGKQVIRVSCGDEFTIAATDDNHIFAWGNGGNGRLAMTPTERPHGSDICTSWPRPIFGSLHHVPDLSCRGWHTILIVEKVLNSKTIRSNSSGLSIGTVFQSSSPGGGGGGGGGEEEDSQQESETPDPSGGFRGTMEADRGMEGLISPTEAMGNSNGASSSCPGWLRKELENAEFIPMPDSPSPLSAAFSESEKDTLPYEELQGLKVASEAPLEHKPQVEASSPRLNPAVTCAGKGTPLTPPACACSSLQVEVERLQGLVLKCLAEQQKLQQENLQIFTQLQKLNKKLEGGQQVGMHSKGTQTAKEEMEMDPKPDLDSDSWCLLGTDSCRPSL
The conditions noted are these: at 0.1 µM.

Assay [11] concerns the target T4, Serine/threonine-protein kinase Nek9 (Homo sapiens). As to conditions: at 1 µM.
Assay [12] deals with Serine/threonine-protein kinase PLK1 (Homo sapiens) (UniProt P53350). The conditions noted are these: at 0.1 µM.
For assay [13] the target is unchanged. The conditions noted are these: at 1 µM.
Assay [14] has as its target T5, Dual specificity protein kinase TTK (Homo sapiens) (UniProt P33981).
T5 sequence (whole entry): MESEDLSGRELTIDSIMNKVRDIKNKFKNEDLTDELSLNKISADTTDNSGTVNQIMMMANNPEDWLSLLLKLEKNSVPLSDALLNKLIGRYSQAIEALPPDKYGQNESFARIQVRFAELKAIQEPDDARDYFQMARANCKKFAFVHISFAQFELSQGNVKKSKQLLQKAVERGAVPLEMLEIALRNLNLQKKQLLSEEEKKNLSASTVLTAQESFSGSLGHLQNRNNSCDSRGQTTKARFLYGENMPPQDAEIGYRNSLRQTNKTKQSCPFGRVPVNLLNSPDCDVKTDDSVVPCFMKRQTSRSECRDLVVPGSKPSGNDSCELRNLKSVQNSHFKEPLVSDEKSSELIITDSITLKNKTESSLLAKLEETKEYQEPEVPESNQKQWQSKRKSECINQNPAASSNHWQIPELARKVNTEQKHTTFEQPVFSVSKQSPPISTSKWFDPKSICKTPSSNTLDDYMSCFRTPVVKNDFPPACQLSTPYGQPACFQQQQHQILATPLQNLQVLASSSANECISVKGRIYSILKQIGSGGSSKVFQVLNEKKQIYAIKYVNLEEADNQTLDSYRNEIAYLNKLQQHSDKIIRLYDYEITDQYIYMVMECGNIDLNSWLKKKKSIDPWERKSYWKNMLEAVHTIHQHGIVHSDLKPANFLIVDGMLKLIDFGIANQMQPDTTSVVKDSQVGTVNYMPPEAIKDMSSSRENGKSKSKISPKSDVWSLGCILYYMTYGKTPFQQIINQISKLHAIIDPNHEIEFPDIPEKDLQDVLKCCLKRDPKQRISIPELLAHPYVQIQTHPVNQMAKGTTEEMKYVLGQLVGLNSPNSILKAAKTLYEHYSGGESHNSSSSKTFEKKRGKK
As to conditions: at 0.1 µM.

In assay [15] the test system is T6, Receptor-type tyrosine-protein kinase FLT3 (Homo sapiens), P36888 [D835Y].
T6 sequence (whole entry): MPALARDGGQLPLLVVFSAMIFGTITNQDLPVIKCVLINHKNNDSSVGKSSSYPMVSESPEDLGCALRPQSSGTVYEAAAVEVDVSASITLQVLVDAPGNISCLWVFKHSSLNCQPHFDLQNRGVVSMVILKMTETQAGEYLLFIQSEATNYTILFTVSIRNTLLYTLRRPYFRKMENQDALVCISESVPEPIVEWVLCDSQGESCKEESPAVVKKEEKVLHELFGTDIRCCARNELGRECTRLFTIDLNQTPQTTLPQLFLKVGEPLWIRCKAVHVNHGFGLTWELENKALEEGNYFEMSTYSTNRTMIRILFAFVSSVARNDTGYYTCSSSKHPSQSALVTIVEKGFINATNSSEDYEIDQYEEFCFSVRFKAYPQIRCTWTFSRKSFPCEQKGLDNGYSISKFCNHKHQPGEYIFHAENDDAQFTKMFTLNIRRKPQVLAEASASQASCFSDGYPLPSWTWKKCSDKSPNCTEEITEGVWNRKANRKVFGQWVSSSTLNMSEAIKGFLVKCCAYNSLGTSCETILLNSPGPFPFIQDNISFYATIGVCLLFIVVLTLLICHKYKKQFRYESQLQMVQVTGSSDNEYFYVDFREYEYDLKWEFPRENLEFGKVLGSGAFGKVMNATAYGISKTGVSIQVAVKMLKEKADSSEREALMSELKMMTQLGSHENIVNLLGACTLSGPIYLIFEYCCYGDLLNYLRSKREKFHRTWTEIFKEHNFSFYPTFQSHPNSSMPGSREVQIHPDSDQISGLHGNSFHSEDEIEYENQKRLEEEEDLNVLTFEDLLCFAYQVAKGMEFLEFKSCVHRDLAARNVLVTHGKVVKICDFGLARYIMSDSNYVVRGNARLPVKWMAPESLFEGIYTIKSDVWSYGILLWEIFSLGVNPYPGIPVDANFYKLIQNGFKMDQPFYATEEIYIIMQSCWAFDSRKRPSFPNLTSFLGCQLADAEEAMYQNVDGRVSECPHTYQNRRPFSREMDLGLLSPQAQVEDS
As to conditions: at 1 µM.

Assay [16] concerns the target Vascular endothelial growth factor receptor 3 (Homo sapiens) (UniProt P35916). The conditions noted are these: at 0.1 µM.
Assay [17] has the same target. As to conditions: at 1 µM.
The target in assay [18] is Macrophage colony-stimulating factor 1 receptor (Homo sapiens) (UniProt P07333). As to conditions: at 0.1 µM.
For assay [19] the target is unchanged. As to conditions: at 1 µM.
Assay [20] addresses Tyrosine-protein kinase Fyn (Homo sapiens) (UniProt P06241). As to conditions: at 0.1 µM.

Sequence of Serine/threonine-protein kinase Nek7 (Homo sapiens) (Q8TDX7 whole entry, looked up): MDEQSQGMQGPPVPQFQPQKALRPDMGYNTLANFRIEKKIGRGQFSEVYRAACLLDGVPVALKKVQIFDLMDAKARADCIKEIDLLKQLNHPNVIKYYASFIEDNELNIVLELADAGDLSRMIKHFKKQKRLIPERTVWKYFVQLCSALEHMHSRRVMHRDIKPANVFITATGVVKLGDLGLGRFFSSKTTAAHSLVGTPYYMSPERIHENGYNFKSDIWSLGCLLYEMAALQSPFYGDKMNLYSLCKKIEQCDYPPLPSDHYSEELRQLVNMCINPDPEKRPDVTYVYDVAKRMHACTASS
Sequence of Serine/threonine-protein kinase Nek6 (Homo sapiens) (Q9HC98 whole entry): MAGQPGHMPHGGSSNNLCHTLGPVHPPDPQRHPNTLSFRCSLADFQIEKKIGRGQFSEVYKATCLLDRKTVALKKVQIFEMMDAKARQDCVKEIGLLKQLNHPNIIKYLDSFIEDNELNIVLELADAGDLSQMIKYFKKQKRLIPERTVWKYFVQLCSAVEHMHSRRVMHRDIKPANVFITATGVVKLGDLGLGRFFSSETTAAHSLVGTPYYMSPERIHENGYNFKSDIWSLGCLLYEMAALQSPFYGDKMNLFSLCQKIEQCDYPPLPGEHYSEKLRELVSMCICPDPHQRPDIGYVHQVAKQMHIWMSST
Sequence of Vascular endothelial growth factor receptor 3 (Homo sapiens) (P35916 whole entry): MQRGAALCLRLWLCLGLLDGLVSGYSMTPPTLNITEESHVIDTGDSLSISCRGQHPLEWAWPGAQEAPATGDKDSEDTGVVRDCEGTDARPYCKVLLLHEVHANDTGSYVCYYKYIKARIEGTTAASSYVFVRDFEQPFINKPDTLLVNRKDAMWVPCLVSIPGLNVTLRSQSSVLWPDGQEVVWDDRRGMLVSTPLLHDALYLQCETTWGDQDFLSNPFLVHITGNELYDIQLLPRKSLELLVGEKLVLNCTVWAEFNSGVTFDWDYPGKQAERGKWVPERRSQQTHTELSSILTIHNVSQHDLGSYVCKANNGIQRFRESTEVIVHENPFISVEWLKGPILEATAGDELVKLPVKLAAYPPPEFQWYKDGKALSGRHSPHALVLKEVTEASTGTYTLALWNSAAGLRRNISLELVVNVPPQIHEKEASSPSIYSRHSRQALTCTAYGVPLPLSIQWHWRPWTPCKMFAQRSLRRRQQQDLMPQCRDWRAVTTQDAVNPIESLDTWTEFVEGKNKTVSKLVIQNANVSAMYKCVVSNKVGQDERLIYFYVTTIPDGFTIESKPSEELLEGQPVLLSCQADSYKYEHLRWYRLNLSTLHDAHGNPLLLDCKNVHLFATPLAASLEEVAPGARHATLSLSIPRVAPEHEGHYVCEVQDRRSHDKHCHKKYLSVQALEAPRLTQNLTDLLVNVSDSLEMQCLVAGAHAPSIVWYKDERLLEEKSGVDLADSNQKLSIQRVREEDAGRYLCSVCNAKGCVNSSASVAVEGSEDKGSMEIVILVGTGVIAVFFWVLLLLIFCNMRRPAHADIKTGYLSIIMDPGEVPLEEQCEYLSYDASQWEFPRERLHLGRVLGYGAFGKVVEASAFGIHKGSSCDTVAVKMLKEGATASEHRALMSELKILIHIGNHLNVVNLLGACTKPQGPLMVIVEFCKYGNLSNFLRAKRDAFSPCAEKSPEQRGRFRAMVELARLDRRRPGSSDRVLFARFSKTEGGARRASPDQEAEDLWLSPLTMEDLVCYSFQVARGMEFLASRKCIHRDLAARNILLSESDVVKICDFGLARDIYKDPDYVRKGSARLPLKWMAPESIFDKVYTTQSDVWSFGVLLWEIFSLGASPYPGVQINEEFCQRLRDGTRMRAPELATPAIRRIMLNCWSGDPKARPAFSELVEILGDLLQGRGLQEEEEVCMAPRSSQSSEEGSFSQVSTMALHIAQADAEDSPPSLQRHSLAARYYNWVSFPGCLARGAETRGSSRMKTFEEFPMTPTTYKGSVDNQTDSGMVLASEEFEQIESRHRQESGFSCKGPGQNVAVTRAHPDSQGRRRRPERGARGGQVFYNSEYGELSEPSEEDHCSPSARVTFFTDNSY
Sequence of Serine/threonine-protein kinase PLK1 (Homo sapiens) (P53350 whole entry): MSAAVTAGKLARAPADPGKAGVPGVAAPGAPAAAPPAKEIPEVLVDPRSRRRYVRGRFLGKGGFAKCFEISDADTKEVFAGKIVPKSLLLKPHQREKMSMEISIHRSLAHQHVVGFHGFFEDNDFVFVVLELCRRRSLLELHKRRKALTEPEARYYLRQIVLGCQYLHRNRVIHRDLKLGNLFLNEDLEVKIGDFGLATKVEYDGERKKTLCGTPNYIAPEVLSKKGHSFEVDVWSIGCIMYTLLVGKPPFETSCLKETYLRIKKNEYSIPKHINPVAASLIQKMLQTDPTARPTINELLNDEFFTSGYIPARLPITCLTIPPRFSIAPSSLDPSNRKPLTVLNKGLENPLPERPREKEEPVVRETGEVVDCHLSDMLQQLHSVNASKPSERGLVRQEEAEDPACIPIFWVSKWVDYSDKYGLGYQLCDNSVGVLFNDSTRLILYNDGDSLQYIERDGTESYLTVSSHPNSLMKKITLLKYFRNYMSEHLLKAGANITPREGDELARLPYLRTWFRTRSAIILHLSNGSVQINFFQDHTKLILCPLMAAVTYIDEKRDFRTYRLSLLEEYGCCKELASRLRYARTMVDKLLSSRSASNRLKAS
Sequence of Macrophage colony-stimulating factor 1 receptor (Homo sapiens) (P07333 whole entry): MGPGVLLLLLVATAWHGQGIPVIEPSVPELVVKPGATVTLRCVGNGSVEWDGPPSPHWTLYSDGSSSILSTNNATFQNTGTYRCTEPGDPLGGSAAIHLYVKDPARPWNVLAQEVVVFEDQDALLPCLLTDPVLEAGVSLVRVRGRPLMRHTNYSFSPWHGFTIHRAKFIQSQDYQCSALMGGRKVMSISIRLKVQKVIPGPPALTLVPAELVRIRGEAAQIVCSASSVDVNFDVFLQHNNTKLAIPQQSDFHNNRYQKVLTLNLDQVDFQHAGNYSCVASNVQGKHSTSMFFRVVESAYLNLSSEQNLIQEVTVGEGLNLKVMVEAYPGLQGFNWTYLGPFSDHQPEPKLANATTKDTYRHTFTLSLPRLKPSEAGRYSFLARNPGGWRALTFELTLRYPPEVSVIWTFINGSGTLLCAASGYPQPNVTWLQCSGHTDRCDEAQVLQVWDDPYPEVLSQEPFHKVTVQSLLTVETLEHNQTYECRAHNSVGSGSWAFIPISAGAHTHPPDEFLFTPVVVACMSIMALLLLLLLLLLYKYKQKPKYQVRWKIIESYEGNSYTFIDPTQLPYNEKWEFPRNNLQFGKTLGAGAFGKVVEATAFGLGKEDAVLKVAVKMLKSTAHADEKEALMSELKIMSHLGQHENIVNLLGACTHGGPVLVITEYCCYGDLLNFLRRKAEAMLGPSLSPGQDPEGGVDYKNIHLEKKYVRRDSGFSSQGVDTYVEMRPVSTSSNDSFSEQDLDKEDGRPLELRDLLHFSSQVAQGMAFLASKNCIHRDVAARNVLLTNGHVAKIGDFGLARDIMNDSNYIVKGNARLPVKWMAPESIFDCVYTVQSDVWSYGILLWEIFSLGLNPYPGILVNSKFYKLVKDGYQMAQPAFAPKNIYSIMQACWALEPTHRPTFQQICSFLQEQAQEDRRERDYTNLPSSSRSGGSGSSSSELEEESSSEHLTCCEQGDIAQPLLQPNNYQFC
Sequence of Tyrosine-protein kinase Fyn (Homo sapiens) (P06241 2-537 limits assumed): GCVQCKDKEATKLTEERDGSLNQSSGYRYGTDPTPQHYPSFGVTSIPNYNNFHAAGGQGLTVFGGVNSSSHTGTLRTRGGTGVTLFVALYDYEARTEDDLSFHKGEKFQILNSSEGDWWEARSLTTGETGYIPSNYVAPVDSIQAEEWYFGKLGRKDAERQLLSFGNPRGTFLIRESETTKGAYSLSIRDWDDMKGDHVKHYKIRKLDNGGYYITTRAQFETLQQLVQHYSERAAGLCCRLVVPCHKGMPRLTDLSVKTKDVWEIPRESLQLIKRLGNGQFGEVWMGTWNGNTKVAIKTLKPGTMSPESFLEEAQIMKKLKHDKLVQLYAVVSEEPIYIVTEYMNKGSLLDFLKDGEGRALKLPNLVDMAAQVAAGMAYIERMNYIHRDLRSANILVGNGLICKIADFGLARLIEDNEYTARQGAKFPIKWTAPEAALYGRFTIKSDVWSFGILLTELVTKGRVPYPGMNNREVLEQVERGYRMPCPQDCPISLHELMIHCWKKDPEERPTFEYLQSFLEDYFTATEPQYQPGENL

In general, inhibition refers to the drop in the measured response relative to a control, in per cent. Turning to `COc1ccc2ncn(-c3cc(O[C@H](C)c4ccccc4C(F)(F)F)c(C(N)=O)s3)c2c1`, the inhibition in [1] was found to be 1.28%; in assay [2], 8.29%; in assay [3], 43%; in assay [4], 0.45%; in assay [5] it was 11.6%; in assay [6] it was 0.31%. The inhibition in assay [7] was -2.42%; in assay [8], 1.25%; in [9], 0.51%; in assay [10] it was 35.9%; in assay [11], 83.6%; in assay [12], 97%. For the same molecule, the inhibition is 99.2% in assay [13]; 0.16% in assay [14]; 2.3% in [15]; 1.9% in assay [16]; 15% in [17]; -0.05% in assay [18]. Further, the inhibition in [19] was 5.84%; in assay [20], 0.53%.

For the origin of these results see ChEMBL document CHEMBL1961873, “Compounds: GSK PKIS; Assays: Nanosyn kinase panel” (2012).
